Binding signal data for twelve sequences are collected here from paper PMC8384837, “Expanding the binding specificity for RNA recognition by a PUF domain”.

Assay in all cases: yeast three-hybrid, YBZ-1, SC-Leu-His + 0.5 mM 3-AT, 4 days
Common to all, as to conditions: tags: N-Gal4 AD-HA kept; label: inside an RPR1-promoter hybrid RNA with tandem MS2 sites; ssRNA

For one assay, the target named is PUM1 PUF domain R8-RWV (Homo sapiens, UniProt Q14671 828-1176, N1122R;Y1123W;Q1126V). Put shortly: (§1)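 A centromeric plasmid in strain YBZ-1 co-expressed Pumilio-1 PUF domain libraries, randomized at the three base-contacting residues of each repeat, with matching RNA elements; the strain carries a LexA–MS2 coat fusion and a HIS3 reporter. After four days on SC-Leu (input) or SC-Leu-His + 0.5 mM 3-AT (selection), the repeat regions were PCR-amplified and Illumina-sequenced. The interaction score is the log change in variant frequency from input to selection, using log2 and a pseudocount of 1 where absent.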

The next assay deals with PUM1 PUF domain R8-KFP (Homo sapiens, UniProt Q14671 828-1176, N1122K;Y1123F;Q1126P). Put shortly: as §1
The target of the next assay is PUM1 PUF domain R5-KKL (Homo sapiens, UniProt Q14671 828-1176, C1007K;R1008K;Q1011L). Put shortly:
as §1

In a further assay the target is PUM1 PUF domain R5-EKC (Homo sapiens, UniProt Q14671 828-1176, C1007E;R1008K;Q1011C). Put shortly:
as §1

For the next assay, the target named is PUM1 PUF domain R5-NRF (Homo sapiens, UniProt Q14671 828-1176, C1007N;Q1011F). Put shortly: as §1
In the next assay the target is PUM1 PUF domain R3-SLE (Homo sapiens, UniProt Q14671 828-1176, C935S;R936L;Q939E). Put shortly: as §1
The target in the next assay is PUM1 PUF domain R7-GVK (Homo sapiens, UniProt Q14671 828-1176, S1079G;N1080V;E1083K). Put shortly:
as §1

For another assay, the target named is PUM1 PUF domain R7-GTR (Homo sapiens, UniProt Q14671 828-1176, S1079G;N1080T;E1083R). An outline of the steps: as §1
The target of another assay is PUM1 PUF domain R5-KWG (Homo sapiens, UniProt Q14671 828-1176, C1007K;R1008W;Q1011G). Put shortly: as §1
In a further assay the target is PUM1 PUF domain R5-RGD (Homo sapiens, UniProt Q14671 828-1176, C1007R;R1008G;Q1011D). An outline of the steps: as §1
The target of a further assay is PUM1 PUF domain R5-DFW (Homo sapiens, UniProt Q14671 828-1176, C1007D;R1008F;Q1011W). An outline of the steps: as §1
A further assay deals with PUM1 PUF domain R1-RVV (Homo sapiens, UniProt Q14671 828-1176, S863R;R864V;Q867V). An outline of the steps: as §1
A further assay deals with T1, PUM1 PUF domain R6-SFR (Homo sapiens, UniProt Q14671 828-1176, N1043S;Y1044F;Q1047R).
T1 sequence: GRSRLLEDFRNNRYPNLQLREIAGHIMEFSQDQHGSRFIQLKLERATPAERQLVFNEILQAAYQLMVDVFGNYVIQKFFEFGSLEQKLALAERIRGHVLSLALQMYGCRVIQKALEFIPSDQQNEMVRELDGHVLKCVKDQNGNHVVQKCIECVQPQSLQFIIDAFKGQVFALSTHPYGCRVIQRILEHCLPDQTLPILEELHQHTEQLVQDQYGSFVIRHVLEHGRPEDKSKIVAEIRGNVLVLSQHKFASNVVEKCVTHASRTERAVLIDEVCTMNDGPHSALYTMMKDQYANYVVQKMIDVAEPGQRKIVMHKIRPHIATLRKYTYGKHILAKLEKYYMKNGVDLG
Put shortly: as §1

The target of another assay is PUM1 PUF domain R5-GQS (Homo sapiens, UniProt Q14671 828-1176, C1007G;R1008Q;Q1011S). Put shortly: as §1
The target in the next assay is PUM1 PUF domain R5-KHT (Homo sapiens, UniProt Q14671 828-1176, C1007K;R1008H;Q1011T). Put shortly: as §1
For a further assay, the target named is PUM1 PUF domain R4-DFA (Homo sapiens, UniProt Q14671 828-1176, N971D;H972F;Q975A). Put shortly:
as §1

For the next assay, the target named is PUM1 PUF domain R3-RST (Homo sapiens, UniProt Q14671 828-1176, C935R;R936S;Q939T). An outline of the steps: as §1
A further assay has as its target PUM1 PUF domain R3-RDR (Homo sapiens, UniProt Q14671 828-1176, C935R;R936D;Q939R). An outline of the steps:
as §1

A further assay deals with PUM1 PUF domain R3-DRL (Homo sapiens, UniProt Q14671 828-1176, C935D;Q939L). Put shortly:
as §1

Another assay addresses PUM1 PUF domain R1-YQR (Homo sapiens, UniProt Q14671 828-1176, S863Y;R864Q;Q867R). Put shortly: as §1

Regarding “GGCUAGAACUAGUGGAUCCCCCGGCGCCCGGCGGCUCGAGCCCGGGUAAGCGUAAAUAGUCUGCAUGCCGCCGGGCGCCAUGCCUGCAGGUCGACUCUAGAAAACAUG”, the values for the binding signal in the assay with PUM1 PUF domain R8-RWV and with PUM1 PUF domain R8-KFP were 5.22 log2 enrichment (interaction score) and 3.9 log2 enrichment (interaction score), respectively.

As to “GGCUAGAACUAGUGGAUCCCCCGGCGCCCGGCGGCUCGAGCCCGGGUAAGUGUUAAUAGUCUGCAUGCCGCCGGGCGCCAUGCCUGCAGGUCGACUCUAGAAAACAUG”, the binding signal in the assay with PUM1 PUF domain R5-KKL was 2.25 log2 enrichment (interaction score); in the assay with PUM1 PUF domain R5-EKC, 2.3 log2 enrichment (interaction score); with PUM1 PUF domain R5-NRF, 5.64 log2 enrichment (interaction score).

With “GGCUAGAACUAGUGGAUCCCCCGGCGCCCGGCGGCUCGAGCCCGGGUAAGUGUAAGUAGUCUGCAUGCCGCCGGGCGCCAUGCCUGCAGGUCGACUCUAGAAAACAUG”, the binding signal in the assay with PUM1 PUF domain R3-SLE was 3.8 log2 enrichment (interaction score).

As for “GGCUAGAACUAGUGGAUCCCCCGGCGCCCGGCGGCUCGAGCCCGGGUAAGUUUAAAUAGUCUGCAUGCCGCCGGGCGCCAUGCCUGCAGGUCGACUCUAGAAAACAUG”, the binding signal in the assay with PUM1 PUF domain R7-GVK is 4.74 log2 enrichment (interaction score); with PUM1 PUF domain R7-GTR, 4.38 log2 enrichment (interaction score).

Consider “GGCUAGAACUAGUGGAUCCCCCGGCGCCCGGCGGCUCGAGCCCGGGUAAGUGUCAAUAGUCUGCAUGCCGCCGGGCGCCAUGCCUGCAGGUCGACUCUAGAAAACAUG”, for which the binding signal is 2.13 log2 enrichment (interaction score) in the assay with PUM1 PUF domain R5-KKL; 2.59 log2 enrichment (interaction score) with PUM1 PUF domain R5-EKC; 4.46 log2 enrichment (interaction score) with PUM1 PUF domain R5-KWG; 3.87 log2 enrichment (interaction score) with PUM1 PUF domain R5-RGD; 2.86 log2 enrichment (interaction score) with PUM1 PUF domain R5-DFW.

In the case of “GGCUAGAACUAGUGGAUCCCCCGGCGCCCGGCGGCUCGAGCCCGGGUAAGUGUAAAUCGUCUGCAUGCCGCCGGGCGCCAUGCCUGCAGGUCGACUCUAGAAAACAUG”, the binding signal with PUM1 PUF domain R1-RVV is 2.37 log2 enrichment (interaction score).

In the case of “GGCUAGAACUAGUGGAUCCCCCGGCGCCCGGCGGCUCGAGCCCGGGUAAGUGCAAAUAGUCUGCAUGCCGCCGGGCGCCAUGCCUGCAGGUCGACUCUAGAAAACAUG”, in the assay with PUM1 PUF domain R6-SFR, the binding signal was 7.11 log2 enrichment (interaction score).

As for “GGCUAGAACUAGUGGAUCCCCCGGCGCCCGGCGGCUCGAGCCCGGGUAAGUGUGAAUAGUCUGCAUGCCGCCGGGCGCCAUGCCUGCAGGUCGACUCUAGAAAACAUG”, the binding signal is 2.15 log2 enrichment (interaction score) with PUM1 PUF domain R5-GQS and 2.38 log2 enrichment (interaction score) with PUM1 PUF domain R5-KHT.

For the sequence “GGCUAGAACUAGUGGAUCCCCCGGCGCCCGGCGGCUCGAGCCCGGGUAAGUGUACAUAGUCUGCAUGCCGCCGGGCGCCAUGCCUGCAGGUCGACUCUAGAAAACAUG”, in the assay with PUM1 PUF domain R4-DFA, the binding signal was 6.02 log2 enrichment (interaction score).

With “GGCUAGAACUAGUGGAUCCCCCGGCGCCCGGCGGCUCGAGCCCGGGUAAGUGUAAUUAGUCUGCAUGCCGCCGGGCGCCAUGCCUGCAGGUCGACUCUAGAAAACAUG”, the binding signal is 2.83 log2 enrichment (interaction score) in the assay with PUM1 PUF domain R3-RST and 4.8 log2 enrichment (interaction score) with PUM1 PUF domain R3-RDR.

On to “GGCUAGAACUAGUGGAUCCCCCGGCGCCCGGCGGCUCGAGCCCGGGUAAGUGUAAAUAGUCUGCAUGCCGCCGGGCGCCAUGCCUGCAGGUCGACUCUAGAAAACAUG”, for which the binding signal is 5.01 log2 enrichment (interaction score) with PUM1 PUF domain R8-RWV; 3.39 log2 enrichment (interaction score) with PUM1 PUF domain R5-GQS; 3.71 log2 enrichment (interaction score) with PUM1 PUF domain R3-DRL; 2.78 log2 enrichment (interaction score) with PUM1 PUF domain R4-DFA; 6.56 log2 enrichment (interaction score) with PUM1 PUF domain R6-SFR; 4.88 log2 enrichment (interaction score) with PUM1 PUF domain R8-KFP.

In the case of “GGCUAGAACUAGUGGAUCCCCCGGCGCCCGGCGGCUCGAGCCCGGGUAAGUGUAAAUUGUCUGCAUGCCGCCGGGCGCCAUGCCUGCAGGUCGACUCUAGAAAACAUG”, the figures for the binding signal with PUM1 PUF domain R1-YQR and with PUM1 PUF domain R1-RVV were 6.49 log2 enrichment (interaction score) and 2.58 log2 enrichment (interaction score), respectively.
